The whole screen tested about 5,500 compounds, of which about 2,000 (36%) were called active. About 18% were inconclusive and are not listed. Rule as the data show it: active = normalized growth mostly below about 0.91 (no sharp cut-off); inconclusive = no clear call, values can overlap the other calls; inactive = mostly above about 0.92. Some of the results follow.
Test: chemical genetic growth profiling, strain panel (AID 1159580);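 also: tested at 20 µM; growth read once vehicle control cultures reached saturation at 30 °C; 1 = growth at the plate median or of vehicle wells; lower values mean less growth of the strain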
Conditions: growth OD

Measured: normalized growth

CCCNC1CCc2nc(N)sc2C1 (stereo unspecified)
inactive: S. cerevisiae deletion strains, locus YAL013W, strain DEP1, active compounds read low 1.01 | S. cerevisiae deletion strains, locus YBR021W, strain FUR4, active compounds read low 1.02 | S. cerevisiae deletion strains, locus YBR229C, strain ROT2, active compounds read low 1.01 | S. cerevisiae deletion strains, locus YCL029C, strain bik1, active compounds read low 0.997 | S. cerevisiae deletion strains, locus YDL035C, strain GPR1, active compounds read low 1.02 | S. cerevisiae deletion strains, locus YDL074C, strain BRE1, active compounds read low 1.04 | S. cerevisiae deletion strains, locus YDL101C, strain DUN1, active compounds read low 1.01 | S. cerevisiae deletion strains, locus YDL134C, strain PPH21, active compounds read low 1.01 | S. cerevisiae deletion strains, locus YDL185W, strain tfp1, active compounds read low 1.01 | S. cerevisiae deletion strains, locus YDL192W, strain arf1, active compounds read low 1 | S. cerevisiae deletion strains, locus YDR101C, strain arx1, active compounds read low 0.988 | S. cerevisiae deletion strains, locus YDR150W, strain NUM1, active compounds read low 1.01 | S. cerevisiae deletion strains, locus YDR162C, strain NBP2, active compounds read low 1.01 | S. cerevisiae deletion strains, locus YDR318W, strain mcm21, active compounds read low 1 | S. cerevisiae deletion strains, locus YDR388W, active compounds read low 0.994 | S. cerevisiae deletion strains, locus YDR502C, strain sam2, active compounds read low 0.995 | S. cerevisiae deletion strains, locus YEL061C, strain CIN8, active compounds read low 1.01 | S. cerevisiae deletion strains, locus YER110C, active compounds read low 0.99 | S. cerevisiae deletion strains, locus YER155C, strain BEM2, active compounds read low 0.983 | S. cerevisiae deletion strains, locus YER167W, strain BCK2, active compounds read low 1.01 | S. cerevisiae deletion strains, locus YGL078C, strain dbp3, active compounds read low 1.01 | S. cerevisiae deletion strains, locus YGL086W, strain mad1, active compounds read low 0.994 | S. cerevisiae deletion strains, locus YGL248W, strain PDE1, active compounds read low 1.01 | S. cerevisiae deletion strains, locus YGR078C, strain PAC10, active compounds read low 1.03 | S. cerevisiae deletion strains, locus YGR135W, strain pre9, active compounds read low 1 | S. cerevisiae deletion strains, locus YGR229C, strain SMI1, active compounds read low 1.03 | S. cerevisiae deletion strains, locus YGR252W, strain gcn5, active compounds read low 1.03 | S. cerevisiae deletion strains, locus YHR030C, strain SLT2, active compounds read low 1.01 | S. cerevisiae deletion strains, locus YHR079C, strain IRE1 (second series), active compounds read low 0.995 | S. cerevisiae deletion strains, locus YHR094C, strain hxt1, active compounds read low 1 | S. cerevisiae deletion strains, locus YHR129C, strain ARP1, active compounds read low 1.01 | S. cerevisiae deletion strains, locus YHR200W, strain rpn10, active compounds read low 1 | S. cerevisiae deletion strains, locus YIL066C, strain RNR3, active compounds read low 1.02 | S. cerevisiae deletion strains, locus YIL073C, strain SPO22, active compounds read low 1.03 | S. cerevisiae deletion strains, locus YIL125W, strain kgd1, active compounds read low 1 | S. cerevisiae deletion strains, locus YIR030C, strain dcg1, active compounds read low 0.998 | S. cerevisiae deletion strains, locus YJL095W, strain BCK1, active compounds read low 1.02 | S. cerevisiae deletion strains, locus YJL134W, strain LCB3, active compounds read low 1.01 | S. cerevisiae deletion strains, locus YJL168C, strain set2, active compounds read low 1 | S. cerevisiae deletion strains, locus YJL187C, strain SWE1 (second series), active compounds read low 1.01 | S. cerevisiae deletion strains, locus YJR043C, strain POL32, active compounds read low 1 | S. cerevisiae deletion strains, locus YJR075W, strain HOC1, active compounds read low 1 | S. cerevisiae deletion strains, locus YKL009W, strain mrt4, active compounds read low 1.02 | S. cerevisiae deletion strains, locus YKL068W, active compounds read low 1.01 | S. cerevisiae deletion strains, locus YKL085W, strain MDH1 (second series), active compounds read low 1.01 | S. cerevisiae deletion strains, locus YKL085W, strain MDH1, active compounds read low 1.01 | S. cerevisiae deletion strains, locus YKL190W, strain CNB1, active compounds read low 1.02 | S. cerevisiae deletion strains, locus YKR001C, strain vps1, active compounds read low 1.01 | S. cerevisiae deletion strains, locus YLR039C, strain RIC1, active compounds read low 1.05 | S. cerevisiae deletion strains, locus YLR058C, strain SHM2, active compounds read low 1.01 | S. cerevisiae deletion strains, locus YLR102C, strain apc9, active compounds read low 0.997 | S. cerevisiae deletion strains, locus YLR262C, strain YPT6, active compounds read low 1.06 | S. cerevisiae deletion strains, locus YLR268W, strain sec22, active compounds read low 0.992 | S. cerevisiae deletion strains, locus YLR330W, strain CHS5, active compounds read low 1.01 | S. cerevisiae deletion strains, locus YLR342W, strain FKS1 (second series), active compounds read low 1.02 | S. cerevisiae deletion strains, locus YLR371W, strain rom2, active compounds read low 1 | S. cerevisiae deletion strains, locus YLR418C, strain cdc73, active compounds read low 1.01 | S. cerevisiae deletion strains, locus YML016C, strain PPZ1, active compounds read low 1 | S. cerevisiae deletion strains, locus YML032C, strain rad52, active compounds read low 0.992 | S. cerevisiae deletion strains, locus YML124C, strain tub3, active compounds read low 1 | S. cerevisiae deletion strains, locus YMR078C, strain ctf18, active compounds read low 0.999 | S. cerevisiae deletion strains, locus YMR223W, strain ubp8, active compounds read low 1.01 | S. cerevisiae deletion strains, locus YMR263W, strain SAP30, active compounds read low 1.01 | S. cerevisiae deletion strains, locus YMR307W, strain GAS1, active compounds read low 0.995 | S. cerevisiae deletion strains, locus YNL067W, strain RPL9B, active compounds read low 1.01 | S. cerevisiae deletion strains, locus YNL128W, strain TEP1, active compounds read low 1.02 | S. cerevisiae deletion strains, locus YNL153C, strain GIM3, active compounds read low 1 | S. cerevisiae deletion strains, locus YNL233W, strain BNI4, active compounds read low 1.01 | S. cerevisiae deletion strains, locus YNL250W, strain rad50, active compounds read low 0.996 | S. cerevisiae deletion strains, locus YNL271C, strain bni1, active compounds read low 0.993 | S. cerevisiae deletion strains, locus YNL298W, strain CLA4, active compounds read low 1.03 | S. cerevisiae deletion strains, locus YNL307C, strain MCK1, active compounds read low 0.995 | S. cerevisiae deletion strains, locus YNL322C, strain KRE1, active compounds read low 1.01 | S. cerevisiae deletion strains, locus YNR052C, strain pop2, active compounds read low 1 | S. cerevisiae deletion strains, locus YOL006C, strain TOP1, active compounds read low 1.03 | S. cerevisiae deletion strains, locus YOL012C, strain htz1 1.08 | S. cerevisiae deletion strains, locus YOL147C, strain pex11, active compounds read low 0.995 | S. cerevisiae deletion strains, locus YOR061W, strain CKA2, active compounds read low 1.01 | S. cerevisiae deletion strains, locus YOR069W, strain VPS5, active compounds read low 1.01 | S. cerevisiae deletion strains, locus YOR136W, strain idh2, active compounds read low 1 | S. cerevisiae deletion strains, locus YOR144C, strain elg1, active compounds read low 1.01 | S. cerevisiae deletion strains, locus YOR184W, strain ser1, active compounds read low 1.02 | S. cerevisiae deletion strains, locus YOR316C, strain cot1, active compounds read low 1 | S. cerevisiae deletion strains, locus YPL055C, strain LGE1, active compounds read low 1.06 | S. cerevisiae deletion strains, locus YPL241C, strain CIN2, active compounds read low 1.01 | S. cerevisiae deletion strains, locus YPR119W, strain clb2, active compounds read low 1.01 | S. cerevisiae deletion strains, locus YPR141C, strain kar3, active compounds read low 0.996 | S. cerevisiae deletion strains, locus YPR163C, strain tif3, active compounds read low 0.993 | S. cerevisiae deletion strains, locus YPR167C, strain met16, active compounds read low 1.01 | S. cerevisiae deletion strains, strain wtn01, active compounds read low 0.989 | S. cerevisiae strains, strain wild type, active compounds read low 1.01
